The nature of test [1]: qHTS assay for small molecule agonists of the p53 signaling pathway (AID 651631; calls by dose curve; further: nearly all actives have a fitted effect of over 15% in size; further: potency means the concentration at half of the fitted maximal effect). A digest of the protocol: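 Readout was fluorescence from the LiveBLAzer FRET substrate, applied for 2 h at room temperature after 16 h compound exposure at 37 °C. Cells were the p53RE-bla HCT-116 line, with beta-lactamase driven by p53 response elements.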
On the technique in general: Quantitative high-throughput screening tests each substance at several concentrations.

A short description of test [2]: qHTS assay for small molecules that induce genotoxicity in human embryonic kidney cells expressing luciferase-tagged ATAD5 (AID 651632). Further: nearly all actives have a fitted effect of over 15% in size. A digest of the protocol: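 Genotoxicity read-out via ATAD5-luciferase: HEK293T cells, 16 hr compound incubation at 37C, Amplite detection.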
A short description of test [3]: qHTS assay for small molecule agonists of the p53 signaling pathway - cell viability (AID 651633; calls by dose curve; further: nearly all actives have a fitted effect of over 30% in size; further: potency means the concentration at half of the fitted maximal effect). A digest of the protocol: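 p53RE-bla cells, seeded at 4,000 per well and rested 5 h at 37 C/5% CO2, received compounds in DMSO for 16 h at 37 C. CellTiter-Glo was then added, and luminescence was read after 30 min at room temperature to gauge cytotoxicity.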
The nature of test [4]: qHTS assay for small molecule disruptors of the mitochondrial membrane potential - cell viability (AID 720634; calls by dose curve;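 further: human HepG2 liver cancer cells; series mostly up to about 83 µM; nearly all actives have a fitted effect of over 20% in size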). A digest of the protocol:
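Human hepatoma HepG2 cells were treated for 1 hr with test chemicals, then given m-MPI dye and CellTiter-Glo. Cell viability reflects luminescence proportional to cellular ATP.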

Test [5] in a line: qHTS assay for small molecule disruptors of the mitochondrial membrane potential (AID 720635). Further: potency means the concentration at half of the fitted maximal effect. A digest of the protocol:
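HepG2 cells (2,000/well) attached overnight at 37C, then took compound for 1 hr at 37C, 5% CO2. Mito-MPS dye was added for 30 min; fluorescence was read at 490/535 nm (monomers) and 540/590 nm (aggregates).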

The nature of test [6]: qHTS assay to test for compound auto fluorescence at 590 nm (red) in HepG2 cells (AID 720674). An outline of the steps: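 Rose Bengal sodium served as the red fluorophore standard. HepG2 monolayers (overnight attachment, MEM with 10% FBS) were exposed to test compounds for 1 hr at 37 C and read at Ex 540/Em 590 nm.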
Test [7] is described as follows: qHTS assay to test for compound auto fluorescence at 460 nm (blue) in HEK293 cells (AID 720678). An outline of the steps:
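Triamterene serves as the blue fluorophore standard. Compound signal at 405/460 nm is read in HEK293 wells (2,000 cells, 10% dialyzed FBS) after overnight treatment at 37C.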

Test [8] can be described thus: qHTS assay to test for compound auto fluorescence at 590 nm (red) in HEK293 cells (AID 720679). A digest of the protocol: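 We plated HEK293 cells in 10% dialyzed FBS medium, let them adhere for 4-5 hr, then added 23 nL compound. Overnight at 37C and 5% CO2 preceded fluorescence measurement at 540/590nm.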
The nature of test [9]: qHTS assay for small molecules that induce genotoxicity in human embryonic kidney cells expressing luciferase-tagged ATAD5 - cell viability (AID 651634; calls by dose curve; further: nearly all actives have a fitted effect of over 25% in size; further: potency means the concentration at half of the fitted maximal effect). An outline of the steps: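 Live-cell protease activity (CellTiter-Fluor, fluorescence) indicates viability. HEK293T cells with luciferase-tagged ATAD5; 15.5 hr compound treatment at 37C.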
A short description of test [10]: qHTS assay to test for compound auto fluorescence at 535 nm (green) in HepG2 cells (AID 720675).

Values joined by “and” are separate entries in the source; they are usually repeats but may differ in a detail not shown here. Equal values may be shown once. Inconclusive results are not listed. Active and inactive are the calls of the source. Unless noted, the call rests on the fitted dose curve; in most records, active means well fitted curve in the direction sought with a large enough effect in the repeat runs; inconclusive means weak or mixed curves; inactive means no such curve, though single readings can be large; an effect the other way counts as inactive or inconclusive.

Regarding `NC(=O)n1c(O)c(C(=O)c2cccs2)c2cc(Cl)ccc21`, the figures for the Potency in test [1], in [3] and in [5] were 5.96 µM (active), 8.41 µM (active) and 11.9 µM (active), respectively. The Potency result in test [2], in test [4], in test [6], in [7] and in test [8] was “inactive” each time.
Regarding `Cc1ncc([N+](=O)[O-])n1C`, the Potency result in test [1], in [2], in test [3], in test [9], in [4] and in test [5] was “inactive” in each case. Moreover, the Potency entry in test [6] and in test [8] was “inactive” each time.
Turning to `NC(=O)c1cccnc1`, the Potency entry in test [1], in test [2], in [3], in test [9], in test [4] and in [5] was “inactive” in each case. In addition, the Potency entry in [6], in test [10], in [7] and in test [8] was “inactive” in each case.
Turning to `CCCc1cc(=O)[nH]c(=S)[nH]1`, the Potency entry in [1], in test [2], in test [9], in test [4], in test [5] and in test [6] was “inactive” each time. For the same compound, the Potency entry in test [10], in [7] and in test [8] was “inactive” in each case.
In the case of `O=C(O)c1ccccc1`, the Potency entry in [1], in [2], in [3], in test [9], in test [4] and in [5] was “inactive” each time. The Potency entry in test [6], in test [10] and in test [8] was “inactive” in each case.
Turning to `Cc1ncc([N+](=O)[O-])n1CCO`, the Potency entry in [1], in test [2], in test [9], in [4], in [5] and in [6] was “inactive” in each case. The Potency entry in test [10], in test [7] and in test [8] was “inactive” throughout.
Consider `CCCCNC(=O)NS(=O)(=O)c1ccc(C)cc1`, for which the Potency entry in test [1], in [2], in test [9], in [4], in [5] and in [6] was “inactive” each time. Further, the Potency result in test [10] and in [8] was “inactive” in each case.
Turning to `COc1ccc(C(Cl)=C(c2ccc(OC)cc2)c2ccc(OC)cc2)cc1`, the Potency entry in [1], in [2], in test [3], in [9], in [4] and in [6] was “inactive” each time. Further, the Potency entry in test [8] is “inactive”. Also, the Potency in [5] was 13.6 µM (active) and 21.7 µM (active).
Consider `Cc1c(C(=O)O)c(O)cc2c1C(=O)c1c(O)c([C@@H]3O[C@H](CO)[C@@H](O)[C@H](O)[C@H]3O)c(O)c(O)c1C2=O`, for which the Potency result in test [1], in test [2], in test [4], in [5], in test [6] and in test [10] was “inactive” throughout. Besides, the Potency entry in [7] and in [8] was “inactive” throughout. In addition, the Potency in test [9] is 11.9 µM (active) and 37.6 µM (active) and 54.5 µM (active).
Regarding `NS(=O)(=O)c1cc2c(cc1Cl)NCNS2(=O)=O`, the Potency entry in test [1], in test [2], in test [9], in [4], in test [5] and in test [6] was “inactive” throughout. The Potency entry in test [10] and in test [8] was “inactive” throughout.
Consider `CS(=O)(=O)OCCCCOS(C)(=O)=O`, for which the Potency entry in test [1], in test [2], in test [9], in test [4], in test [5] and in [6] was “inactive” in each case. The Potency result in [10], in test [7] and in [8] was “inactive” throughout.
Consider `NC(CO)(CO)CO`, for which the Potency entry in test [1], in test [2], in test [9], in [4], in [5] and in [6] was “inactive” each time. Further, the Potency result in test [8] is “inactive”.
Consider `COc1ccc(OC(F)(F)F)cc1CN[C@H]1CCCN[C@H]1c1ccccc1`, for which the Potency entry in test [1], in test [2], in test [3], in [9], in test [4] and in [6] was “inactive” throughout. For the same compound, the Potency result in [7] and in test [8] was “inactive” each time.
Consider `NS(=O)(=O)O`, for which the Potency result in test [1], in test [2], in test [9], in test [4], in [5] and in test [6] was “inactive” in each case. The Potency entry in [10] and in test [8] was “inactive” in each case.
Take `CCCCCCCC(=O)OCC(COC(=O)CCCCCCC)OC(=O)CCCCCCC`: the Potency result in test [1], in test [2], in [3], in test [9], in [4] and in test [5] was “inactive” each time. In addition, the Potency result in test [6], in test [7] and in test [8] was “inactive” each time.
`CCOC(N)=O`: the Potency entry in test [1], in test [2], in test [3], in [9], in test [4] and in test [5] was “inactive” in each case. The Potency result in test [6] and in test [8] was “inactive” in each case.
For the compound `CCc1nc(N)nc(N)c1-c1ccc(Cl)cc1`, the Potency in [1] was 8.41 µM (active); in test [3] it was 10.6 µM (active) and 12.4 µM (active). For the same compound, the Potency result in test [2], in [9], in test [4], in [5], in [6] and in test [10] was “inactive” throughout. Moreover, the Potency result in test [8] is “inactive”.
Turning to `Cc1cc(=O)oc2cc(O)ccc12`, in test [1], the Potency was 61.1 µM (active) and 48.6 µM (active). The Potency entry in test [2], in test [9], in test [4], in [5], in [6] and in test [10] was “inactive” in each case. The Potency entry in test [8] was “inactive”.
As for `CN(C)C(=O)Nc1ccc(Cl)c(Cl)c1`, the Potency result in test [1], in [2], in test [9], in test [4], in [6] and in test [10] was “inactive” throughout. In addition, the Potency entry in [8] is “inactive”. Further, the Potency in test [5] was 29.8 µM (active).

(Values after PubChem BioAssay (Tox21).)
